Assay results taken from PubChem BioAssay.
Active and inactive are the calls of the source.

Key:
Albumin (Bos taurus) = Albumin (Bos taurus) (UniProt P02769); test: compounds binding labelled BSA control protein – biochemical, small-molecule microarray, Alexa647 label, 635/667 nm fluorescence, artefact control for SMM control protein annotation, profiling panel (AID 1118); conditions: BSA-A647 binding, fluorescence 635 nm, higher = more signal;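 note: score merges 667 nm emission intensity and signal-to-noise per printed compound spot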
Albumin (Bos taurus), sequence (P02769 whole entry, looked up): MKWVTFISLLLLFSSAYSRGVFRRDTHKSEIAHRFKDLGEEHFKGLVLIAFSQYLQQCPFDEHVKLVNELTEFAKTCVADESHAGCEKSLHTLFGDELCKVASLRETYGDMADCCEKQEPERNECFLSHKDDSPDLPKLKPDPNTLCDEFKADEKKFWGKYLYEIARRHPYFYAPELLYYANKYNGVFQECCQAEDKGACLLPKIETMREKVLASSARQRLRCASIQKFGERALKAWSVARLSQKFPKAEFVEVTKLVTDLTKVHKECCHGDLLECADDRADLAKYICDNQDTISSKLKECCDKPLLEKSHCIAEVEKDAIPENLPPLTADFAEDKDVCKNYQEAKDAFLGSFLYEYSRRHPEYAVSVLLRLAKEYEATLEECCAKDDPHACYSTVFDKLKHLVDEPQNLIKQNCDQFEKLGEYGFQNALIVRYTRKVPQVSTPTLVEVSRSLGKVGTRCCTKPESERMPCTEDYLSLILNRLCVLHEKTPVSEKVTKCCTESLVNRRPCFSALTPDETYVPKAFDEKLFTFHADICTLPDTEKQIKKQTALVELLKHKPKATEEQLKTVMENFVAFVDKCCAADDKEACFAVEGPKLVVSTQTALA

[1] = probe aXIP binding to arrayed compounds – biochemical, NeuroSMM set, 635/667 nm fluorescence, primary screen (AID 1119); conditions: small-molecule microarray, higher = more signal, called active from +8 up or from −8 down;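 note: probe is the protein aXip251-270 applied at 1 µg/mL to compound-printed slides; binding of probe to printed compounds measured as 667 nm fluorescence plus signal to noise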
[2] = probe aNOTCH3 binding on compound microarray – biochemical, small-molecule microarray, 635/667 nm fluorescence, primary screen (AID 1120); conditions: higher = more signal;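 note: probe is a biotin-tagged antibody raised against NOTCH3 rather than NOTCH3 protein; score merges spot fluorescence near 667 nm with spot signal to noise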
[3] = probe aNOTCH2 binding on compound microarray – biochemical, small-molecule microarray, 635/667 nm fluorescence, primary screen (AID 1121); conditions: higher = more signal;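 note: score merges feature fluorescence read at 667 nm with its signal to noise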
[4] = biological target: Carbonic anhydrase 2 (Homo sapiens) (UniProt P00918); test: compounds binding carbonic anhydrase 2 – biochemical, small-molecule microarray, Alexa647-labelled CAII, profiling panel (AID 1122); conditions: CAII-A647 binding fluorescence, higher = more signal
[5] = COS7 lysate on small-molecule microarray, probe aHis, 635 nm (AID 1123); conditions: COS7 cell lysate, fluorescence, higher = more signal;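 note: z-score combines 667nm fluorescence intensity with signal-to-noise per printed compound spot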
[6] = probe aLAP1 signal on lysate-treated microarray – cell lysate, small-molecule microarray, COS7 lysate, primary screen (AID 1124); conditions: probe aLAP1, fluorescence, higher = more signal;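 note: lysate comes from COS7 cells expressing LAP1 and is applied at 0.3 µg/mL; score merges spot fluorescence near 667 nm with signal-to-noise over triplicate slides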
Sam68 (KHDRBS1) = test: compounds binding KHDRBS1 protein – biochemical, small-molecule microarray, 635 nm fluorescence, primary screen (AID 1125); conditions: higher = more signal;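 note: score merges 667 nm channel intensity with signal to noise over triplicate slides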
[7] = system: Chordin-like protein 2 (CHRDL2); test: compounds binding chordin-like 2 – biochemical, small-molecule microarray, 635 nm fluorescence, primary screen (AID 1126); conditions: fluorescence 635 nm, higher = more signal;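 note: printed compound slides probed with Chrdl2 protein at 4 µg/mL for 1 h at 4 C; score merges 667 nm emission intensity with signal to noise over three replicate slides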
[8] = biological target: Concanavalin-A (Canavalia ensiformis) (UniProt P02866); test: compounds binding concanavalin A lectin – biochemical, small-molecule microarray, Alexa647 label, 635 nm, artefact control for SMM control protein annotation, primary screen (AID 1127); conditions: ConA-A647 binding fluorescence, higher = more signal;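 note: z combines 667 nm emission intensity with signal-to-noise across three replicate slides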
Concanavalin-A (Canavalia ensiformis), sequence (P02866 whole entry, looked up): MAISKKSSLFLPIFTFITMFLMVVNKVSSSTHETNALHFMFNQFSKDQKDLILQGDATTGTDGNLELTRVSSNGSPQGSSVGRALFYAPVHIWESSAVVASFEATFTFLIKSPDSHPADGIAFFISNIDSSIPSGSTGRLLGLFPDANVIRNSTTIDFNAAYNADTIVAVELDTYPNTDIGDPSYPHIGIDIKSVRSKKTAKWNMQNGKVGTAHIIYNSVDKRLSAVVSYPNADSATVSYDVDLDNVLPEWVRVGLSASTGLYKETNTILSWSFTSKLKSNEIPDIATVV

Compound	composite z-score (Albumin (Bos taurus))	composite Z-score [1]	composite z-score [2]	composite z-score [3]	composite z-score [4]	composite z-score [5]	composite z-score [6]	composite z-score (Sam68 (KHDRBS1))	composite z-score [7]	composite z-score [8]
Cc1ccc([C@H]2C(C(=O)O)=C[C@@H](C(C)(C)C)N2S(=O)(=O)c2ccc(C)cc2)cc1	0.966	0.0172 (inactive)	0.305	0.0746	0.531	1.99	0.868	1.31	-0.202	1.21
COc1ccc(C(O)C2C=CC3C(=O)N(c4ccccc4)C(=O)C3N2Nc2ccc(C(C)C)cc2)c2ccccc12 (stereo not given)	0.916	0.0396 (inactive)	0.378	0.186	0.725	2.84	0.284	1.31	-0.118	1.12
C=C(CCCC)C(=O)CC[C@H](OC(=O)c1ccccc1-c1ccccc1C(=O)O)c1ccccc1OCCO	0.0147	-0.104 (inactive)	-0.104	-0.189	0.693	0.043	0.61	0.203	0.277	-0.496
COc1ccc([Si](C)(C)[C@H]2[C@H](CC(=O)N3CCC[C@H]3CO)O[C@@]3(C(=O)N(Cc4ccc(N5CCC5=O)cc4)c4ccccc43)[C@@H]2C)cc1	0.669	0.156 (inactive)	-0.0182	-0.147	0.474	2.24	0.568	1.3	1.25	1.13
O=C1C2C=CC(C(O)C=Cc3ccc([N+](=O)[O-])cc3)N(Nc3ccccc3)C2C(=O)N1c1ccccc1 (stereo not given)	0.859	0.075 (inactive)	0.346	0.0167	0.713	2.05	0.276	1.24	-0.0982	1.1
COC(=O)[C@@]1(Cc2ccc(F)cc2)[C@H]2c3cc(C(=O)N4CCCC4)n(CC4CC4)c3C[C@H]2CN1C(=O)c1ccccc1	0.87	1.5 (inactive)	1.07	0.416	0.765	2.99	0.888	1.3	-0.621	0.553
C=CCNC(=O)[C@H]1[C@@H]2C(=O)O[C@@H](c3ccccc3)[C@@H](c3ccccc3)N2[C@@H](c2ccc(O)cc2)[C@]12C(=O)N(C(=O)OCCOC)c1ccc(C#CCC(C(=O)OC)C(=O)OC)cc12	0.675	1.04 (inactive)	0.0904	-0.154	0.378	2.05	0.775	1.3	0.822	0.96
O=C1O[C@H](c2ccccc2)[C@H](c2ccccc2)N2[C@H]1[C@@H](C(=O)N1CCCCCCC1)[C@]1(C(=O)Nc3ccc(C#CC4(O)CCCCCC4)cc31)[C@H]2c1ccc(O)cc1	-0.0339	5.24 (inactive)	1.77	0.956	0.705	3.64	1.42	1.29	1.39	1.07
CCOC(=O)C1=C[C@@H](C(C)(C)C)N(S(=O)(=O)c2ccc(C)cc2)[C@H]1c1cccc(Cl)c1	0.91	-0.244 (inactive)	0.0311	-0.037	0.232	1.15	0.596	1.3	0.0761	1.11
C=C(COC)C(=O)CC[C@@H](OC(=O)c1cccnc1)c1ccccc1OCCO	-0.726	0.245 (inactive)	0.0237	-0.0681	0.758	0.105	-0.377	-0.356	0.349	0.484
CCCC=C(CCC)[C@@H](NS(=O)(=O)c1cccc2cccnc12)c1ccc(-c2ccccc2)cc1	0.723	0.339 (inactive)	0.438	-0.0581	0.666	2.88	0.0607	1.31	-0.677	1.14
Cc1ccc(S[C@]2(C(=O)NCc3ccccc3)CC(=O)N(Cc3cc(C(F)(F)F)cc(C(F)(F)F)c3)[C@@H]2c2ccc(CO)cc2I)cc1	-0.618	-0.244 (inactive)	-0.338	-0.161	0.699	0.67	0.0779	-0.191	-1.77	-1.54
C=CCOC(=O)[C@H]1[C@@H]2C(=O)O[C@@H](c3ccccc3)[C@@H](c3ccccc3)N2[C@@H](c2ccc(OCCOC(=O)[C@H]3C[C@H]4C(=O)N[C@@H](CCCCNC(C)=O)C(=O)N4[C@H]3c3cccc(OCCO)c3)cc2)[C@]12C(=O)Nc1ccc(I)cc12	-0.371	1.97 (inactive)	-0.366	-0.354	0.605	1.47	0.353	1.25	0.736	1.12
